# Source: PubChem BioAssay (several laboratories)
# A selection: hits, their analogues and other compounds. The true share with any hit is near 2.6%.
# KKLEB tox = CF airway cell cytotoxicity counter-screen; activity change (cytotoxicity), % at 5 µM; KKLEB CF airway cells viability, ATPlite luminescence, overnight; hits give low values; cells stimulated with P. aeruginosa culture filtrate; AID 602141; 0.36% of 360,000 active;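 active = corrected activity change at or below -50% at 5 µM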
# LGR2 antag = inhibitors of bursicon-induced Drosophila LGR2 receptor cAMP signaling. HEK293 LGR2, CRE-luciferase, bursicon-stimulated, 4 h. inhibition, % at 9.99 µM. 0.35% of 380,000 active. AID 720647;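 active = drop in luminescence signal, shown as inhibition above about 50% in the replicate tests, limit read from the data, passing the limit was not always enough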;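 note: agonist challenge used bursicon conditioned medium at about half maximal strength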
# CF NFkB inh = cystic fibrosis NF-kB activation inhibition. AID 588850. KKLEB NF-kB-GFP reporter, PAF-induced, GFP fluorescence overnight. inhibition, % at 5 µM. 0.86% of 360,000 active;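 active = at least 50% inhibition at 5 µM, scaled per plate between neutral and stimulator controls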;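 note: PAF is a Pseudomonas aeruginosa culture filtrate used as stimulus; plate controls were PAF-stimulated DMSO wells for no effect and unstimulated DMSO wells for full effect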
# TROY signal inh = TROY signaling inhibition; Q293 LMP1-TROYcd NF-kB luciferase reporter, 4 h; inhibition, % at 10 µM; 0.98% of 360,000 active;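 active = compounds whose plate-normalised and pattern-corrected inhibition of the luciferase reporter signal at the single screening dose is 50% or more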
# EWS-Fli inh = EWS/Fli transcriptional activity inhibition | A673 NR0B1-luciferase reporter, viability-normalised | inhibition, % at 12.6 µM | 0.67% of 350,000 active;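 active = mean inhibition of at least 50% after viability correction, with every replicate also passing that limit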;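 note: firefly luciferase signal divided by Alamar Blue viability fluorescence both relative to DMSO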
# TWEAK-Fn14 inh = inhibitors of TWEAK-Fn14 interaction signaling. AID 1159606. inhibition, % at 10 µM. 2% of 360,000 active. TWEAK-stimulated Fn14 reporter cells, luciferase luminescence, 8 h; in the data active = inhibition above about 50%
# * marks the source's active call; other numbers are inactive results; u = inconclusive; x = not tested or not shown.
SMILES,KKLEB tox,LGR2 antag,CF NFkB inh,TROY signal inh,EWS-Fli inh,TWEAK-Fn14 inh
Cc1ccc(NC(=O)c2cc3ccccc3oc2=N)cc1,-16.2,89.5*,-20.4,38.0,69.2*,98.1*
C[C@@H]1CCCCO[C@@H](CN(C)S(=O)(=O)c2cccs2)[C@@H](C)CN([C@@H](C)CO)C(=O)c2cc(NS(C)(=O)=O)ccc2O1,x,1.7,x,x,-8.0,x
Cc1cc(C)nc(SCc2ccc(C(=O)N/N=C/c3ccco3)cc2)n1,7.7,-3.4,1.7,16.4,0.3,-9.6
O=C(Nc1ccc(Oc2ccccc2)cc1)C1CCN(c2c3c(nc4ncnn24)CCC3)CC1,-10.0,x,1.9,51.1*,x,79.2*
O=C(C[C@@H]1CC[C@@H](NC(=O)Nc2ccc(C(F)(F)F)cc2)[C@@H](CO)O1)NCc1cc(F)cc(F)c1,x,9.4,x,x,-13.6,x
COc1cccc(-c2ccc3c(c2)O[C@H](CN(C)Cc2cncnc2)[C@H](C)CN([C@@H](C)CO)S3(=O)=O)c1,x,1.7,x,x,-18.1,x
O=C(Nc1nnc(C2CC2)s1)C1CC(=O)N(c2ccc3c(c2)OCCO3)C1 (stereo not given),9.1,7.5,-3.0,51.4*,x,77.9*
C[C@@H]1CN([C@@H](C)CO)S(=O)(=O)c2ccc(C#Cc3ccccc3)cc2O[C@@H]1CN(C)C,x,8.6,x,x,10.7,x
Nc1ncnc2c(C3OC(CO)C(O)C3O)scc12 (stereo not given),-15.0,98.0*,36.7,64.9*,36.8,100.1*
OC[C@@H]1CN(Cc2ccccc2)C[C@H](n2cnc3c(NC4CC4)ncnc32)O1,1.0,20.2,-19.6,-0.3,-7.6,-4.6
C[C@@H]1CN([C@H](C)CO)C(=O)c2cccc(NC(=O)Nc3cccc4ccccc34)c2O[C@@H]1CN(C)S(=O)(=O)c1ccc(Cl)cc1,x,-13.9,x,x,-2.0,x
COc1ccccc1-c1cc(C(=O)Nc2cccnc2Cl)no1,-8.2,10.5,4.2,-18.1,-9.7,-21.8
C[C@H](CO)N1C[C@H](C)[C@@H](CN(C)CC2CCCCC2)OCCCC[C@H](C)Oc2ccc(NC(=O)Nc3cccc4ccccc34)cc2C1=O,x,0.1,x,x,7.1,x
CNC(=O)NC(=O)C(C)OC(=O)CCCSc1nc2ccccc2s1 (stereo not given),-4.6,-13.8,-1.3,30.8,4.1,54.9*
O=C(Nc1ccc(S(=O)(=O)N2CCCC2)cc1)c1ccc([N+](=O)[O-])o1,-14.6,2.4,82.6*,6.8,x,18.3
O=C(Nc1ccc(Br)cc1)C1CCN(C(=O)c2ccco2)CC1,12.7,-0.8,-6.0,-14.4,-4.5,55.0*
O=C(N/N=C/c1sc(N2CCOCC2)nc1-c1ccccc1)c1ccc(O)cc1,4.5,-3.8,-13.7,-22.8,10.4,32.0
O=C(C=Cc1cccc(O)c1)c1ccccc1O,-16.1,-16.7,27.7,-15.6,-14.0,64.5*
Cc1cc(C)nc(/N=C(\N)Nc2cccc(OCc3ccccc3)c2)n1,-10.4,34.2,8.6,16.6,53.1*,-17.2
C[C@@H]1CN([C@@H](C)CO)C(=O)c2ccccc2-c2ccccc2CO[C@@H]1CN(C)Cc1cccc(C(F)(F)F)c1,x,20.6,x,x,38.1,x
COc1ccc(CCNC(=O)c2cc3cc(F)ccc3nc2C)cc1OC,1.5,5.2,1.4,14.7,6.7,51.3*
Cc1ccc(-c2cnc3c(c2)C(=O)N([C@H](C)CO)C[C@H](C)[C@@H](CN(C)Cc2ccccc2C(=O)O)O3)cc1,x,-8.6,x,x,-4.7,x
CN(C)S(=O)(=O)c1ccc(C(=O)Nc2nc(-c3cc4ccccc4o3)cs2)cc1,-12.9,4.8,30.0,50.9*,-36.4,-16.0
Oc1cc(NCCN2CCOCC2)cc2cccnc12,-10.8,14.3,16.1,-29.6,34.4,8.6
O=C(CN1CCOCC1)NCC[C@@H]1CC[C@H](NC(=O)Nc2ccc(Cl)cc2)[C@H](CO)O1,x,-18.7,x,x,9.3,x
SMILES,KKLEB tox,LGR2 antag,CF NFkB inh,TROY signal inh,EWS-Fli inh,TWEAK-Fn14 inh
NS(=O)(=O)c1ccc(N=Nc2ccc(O)c3ncccc23)cc1,6.2,6.6,-11.1,19.4,24.0,31.4
COCCNC(=O)/C(C#N)=C/c1cccc(/C=C(\C#N)C(=O)NCCOC)c1,2.3,-1.5,21.2,28.2,15.8,65.4*
CN1CCN(c2ccc(NC(=S)NC(=O)c3cccc4c(Br)cccc34)cc2)CC1,-4.7,-8.7,8.9,-16.3,-10.3,-40.2
CN(C)c1ccc(CC(=O)c2nc3ccccc3s2)cc1,1.3,x,-0.4,75.7*,-71.0,78.0*
O=c1c(Cl)c(Cl)cnn1-c1ccccc1,-80.8*,104.0*,96.7*,-1.1,69.7*,91.1*
CCCC(=O)N(Cc1cc(=O)[nH]c2ccccc12)c1cccc(C)c1,3.9,6.1,-4.8,12.8,14.6,6.7
CSc1nc2cc(Oc3cccc(Cl)c3Cl)c(Cl)cc2[nH]1,27.8,x,35.4,56.4*,0.6,23.1
CCCC(=O)N1CC2(CN(C(=O)CC3CC3)C2)c2c(n(C)c3cc(OC)ccc23)[C@@H]1CO,x,2.7,x,x,-4.2,x
O=C(C1CC(=O)N(c2ccc3c(c2)OCCO3)C1)N1CCN(c2ccccc2)CC1 (stereo not given),0.7,8.6,0.4,28.2,-9.6,63.5*
CCOC(=O)N1CCN(C(=O)c2ccc(Cn3c(=S)[nH]c4ccc(Br)cc4c3=O)cc2)CC1,6.4,11.5,-3.4,59.2*,46.4,57.0*
CCCC(=O)N1CCC2(CC1)CN(C(=O)C1CCCCC1)[C@H](CO)c1[nH]c3cc(OC)ccc3c12,x,10.3,x,x,-5.1,x
CCNC(=O)NC(=O)C(C)OC(=O)CCCSc1nc2ccccc2s1 (stereo not given),-2.9,x,-22.7,39.3,8.3,59.3*
O=C(Nc1ccccc1-c1ccccc1)c1ccccc1,-12.7,-4.8,-17.1,-18.5,-3.7,61.6*
O=C(OCc1ccc(Br)cc1)c1cc([N+](=O)[O-])ccc1N1CCOCC1,-4.5,23.6,-3.0,-23.0,62.3*,0.2
CCN(CC)c1nc(Oc2ccc(C(=O)NN)cc2)nc(Oc2ccc(C(=O)NN)cc2)n1,-2.9,16.3,-11.6,53.4*,0.9,-24.8
CN1CCc2c(sc3nc(SCC(N)=O)n(-c4ccc(Cl)cc4)c(=O)c23)C1,5.5,-2.9,-22.4,-8.0,3.8,-3.3
C[C@H](CO)N1C[C@H](C)[C@@H](CN(C)S(=O)(=O)c2cn(C)cn2)Oc2ccc(NS(=O)(=O)c3ccc(F)cc3)cc2CC1=O,x,4.1,x,x,-2.4,x
COc1cccc(NC(=O)Nc2nc(-c3ccc(OC)c(OC)c3)cs2)c1,-99.9*,u,109.1*,69.7*,64.6*,105.1*
CCOC(=O)c1c(C)[nH]c(C(=O)CSc2nnc(-c3ccncc3)n2CC)c1C,-0.3,10.1,19.2,12.9,x,21.9
Cc1cccc(-c2ccc3ncnc(NCc4cccnc4)c3c2)c1,-17.4,-0.2,0.0,2.6,14.5,12.8
CO[C@@H]1CN(C)C(=O)c2ccc(NS(C)(=O)=O)cc2OC[C@H](C)N(Cc2ccccc2)C[C@H]1C,x,11.6,x,x,0.7,x
COc1ccc(C(=O)NCCn2cc(SCC(=O)Nc3nnc(C)s3)c3ccccc32)cc1,-0.4,-8.7,7.8,62.2*,-20.0,66.9*
